Paper PMC7819943, “Rice protein-binding microarrays: a tool to detect cis-acting elements near promoter regions in rice”
Over roughly 35,000 sequences, “fluorescence intensity (a.u.)” has its median near 10,000; the highest 2% begin near 52,000. The entries come from a sample that favours the highest values as a whole.

Each sequence was assayed against T1, OsWOX13 (Oryza sativa, UniProt Q5QMM3 1-267) (assay: protein-binding microarray (RPBM); PBS, 2% BSA, 51.3 ng/ul salmon testes DNA, 50 uM zinc acetate, 200 nM TF, 25 C, 1 h; high values mean tight binding). Settings: protein: recombinant; tags: N-terminal polyhistidine and DsRed monomer fusion (pET32a); label: CyDye5-dUTP incorporated in the synthesized complementary strand; 3' TTTTT single-stranded linker to array surface; dsDNA, one strand shown.
T1 sequence: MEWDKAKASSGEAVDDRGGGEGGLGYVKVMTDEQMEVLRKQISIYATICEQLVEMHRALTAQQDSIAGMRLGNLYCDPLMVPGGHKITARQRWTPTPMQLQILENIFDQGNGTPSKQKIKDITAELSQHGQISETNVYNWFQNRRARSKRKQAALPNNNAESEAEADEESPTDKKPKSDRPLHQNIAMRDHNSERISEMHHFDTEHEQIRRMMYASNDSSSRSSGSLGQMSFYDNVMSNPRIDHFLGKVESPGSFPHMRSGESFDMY
Outline: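 A custom Agilent array was converted to double-stranded form by primer extension with Cy5-dUTP and blocked with 2% BSA. Protein at 200 nM in PBS with 2% BSA, salmon testes DNA and 50 µM zinc acetate was applied for 1 h at 25 °C, followed by washing. The proteins were polyhistidine–DsRed N-terminal fusions of transcription factors, expressed in E. coli BL21-CodonPlus and Ni–NTA-purified. The binding signal is per-feature fluorescence intensity (arbitrary units) from an Axon 4000B scanner.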
For “ATTTAAATGAGATGATTGATGGGGCAATTAGTACTCTAGACGGAGTCACCTAGTGCAG”, the binding signal was 38600 fluorescence intensity (a.u.).
“CAGAAACTGAAATACCAATTGATTCTTCCAATTCCCTGAACGGAGTCACCTAGTGCAG” was tested, and the binding signal was 6740 fluorescence intensity (a.u.).
In the case of “CAAAACTGAGTACATTGGATTGGACCATCTAAAAGGAAATCGGAGTCACCTAGTGCAG”, the binding signal is reported as 4580 fluorescence intensity (a.u.).
“TCAAGCTTCTGCAATTTAGTTGATTGATCGAATTAATCAGCGGAGTCACCTAGTGCAG” was tested, and the binding signal was 24600 fluorescence intensity (a.u.).
With “TTAATATAAAAGTAATTATTTAAATTGTAGAAACAATTTACGGAGTCACCTAGTGCAG” the binding signal was 5710 fluorescence intensity (a.u.).
With “ATATATATATATATATATATATATATATATATAAACCCAACGGAGTCACCTAGTGCAG” the binding signal was 24000 fluorescence intensity (a.u.).
In the case of “CAATGGTAAATTTATCCAGTCCAAAGTGAAAATATATGGTCGGAGTCACCTAGTGCAG”, the binding signal is reported as 3960 fluorescence intensity (a.u.).
“TCAAAATTAGAAGTTTGAAGAAATTGGAACGATGTGATGGCGGAGTCACCTAGTGCAG” was tested, and the binding signal was 7940 fluorescence intensity (a.u.).
“CTGCACAGTTAATTAAAGGAAAACTGGCGAAAACCCGGCACGGAGTCACCTAGTGCAG” was tested, and the binding signal was 8360 fluorescence intensity (a.u.).
For “CTCCCAATATAATTATTTTCTATTTTCACAAACTCAGATACGGAGTCACCTAGTGCAG”, the binding signal was 5940 fluorescence intensity (a.u.).
In the case of “TGTGTTAAACTATATAATTTTCTCTAAAACATAATGGTACCGGAGTCACCTAGTGCAG”, the binding signal is reported as 3720 fluorescence intensity (a.u.).
“TTTGATTGTGGTTATTGCACTGAAATTTTACAGATATTGTCGGAGTCACCTAGTGCAG” was tested, and the binding signal was 31800 fluorescence intensity (a.u.).
“TTAAATTTAAATTTAAATTTAATTTTGAGATTTCTTTTCACGGAGTCACCTAGTGCAG” was tested, and the binding signal was 55700 fluorescence intensity (a.u.).
For “GTTAGTAATGTTGATTAGTGCATGGCTTATTTGGTTGCACCGGAGTCACCTAGTGCAG”, the binding signal was 15600 fluorescence intensity (a.u.).
“ATTAAATCAATAATTAAATATATTTTCATAATAAATTTGTCGGAGTCACCTAGTGCAG” was tested, and the binding signal was 23400 fluorescence intensity (a.u.).
“TGTGATTAGTTCTAATTTAATATAGCAAGAACTAGTGGATCGGAGTCACCTAGTGCAG” was tested, and the binding signal was 53800 fluorescence intensity (a.u.).
“TATAATTGATGTACATCGATGATTAATTCTCTAACAGATCCGGAGTCACCTAGTGCAG” was tested, and the binding signal was 62300 fluorescence intensity (a.u.).
With “ATCTGATTGATACAGTACTTATTCACTGGAGTAGTATTTCCGGAGTCACCTAGTGCAG” the binding signal was 40800 fluorescence intensity (a.u.).
With “GATAATTGAGGGATTATTTTATGGATATACTAGATCTGCACGGAGTCACCTAGTGCAG” the binding signal was 52400 fluorescence intensity (a.u.).
For “CAGTTTAATTGCTCCTCGGATGGATCTGGTATAGTTCTGCCGGAGTCACCTAGTGCAG”, the binding signal was 20700 fluorescence intensity (a.u.).
“GTAAATTGTTTACTATCGAATGTACATGCTATATATATTGCGGAGTCACCTAGTGCAG” was tested, and the binding signal was 20400 fluorescence intensity (a.u.).
For “AATAATGATAACTGATAAGGGTTTGTTTAGTCTGGATGAACGGAGTCACCTAGTGCAG”, the binding signal was 18800 fluorescence intensity (a.u.).
“CAGATTAAAATTTCTGCTCAAGCTAGCCATCGATCATCTGCGGAGTCACCTAGTGCAG” was tested, and the binding signal was 3930 fluorescence intensity (a.u.).
“CTGATTAATTGCCAGTAATTTGATTTCAACCTTACGTGTACGGAGTCACCTAGTGCAG” was tested, and the binding signal was 53000 fluorescence intensity (a.u.).
With “GTCCTACATATGCTAAATTGGCAATATGTAAAGATTTACTCGGAGTCACCTAGTGCAG” the binding signal was 4980 fluorescence intensity (a.u.).
In the case of “CCTGATTAATTGTTAATTTTGCTGATGCAGCTGTTGCTTGCGGAGTCACCTAGTGCAG”, the binding signal is reported as 65000 fluorescence intensity (a.u.).
For “ATGAATCTAGTCAGATTGGCCAATTTGATTTGTTTTACTCCGGAGTCACCTAGTGCAG”, the binding signal was 9360 fluorescence intensity (a.u.).
With “CTTACGTGTAAATTGAAATTACATTGTAATTTACATTTGACGGAGTCACCTAGTGCAG” the binding signal was 34200 fluorescence intensity (a.u.).
“TGGAACATTGTTGATTGGCGAGCTGGCACGCATGCTAGGTCGGAGTCACCTAGTGCAG” was tested, and the binding signal was 18600 fluorescence intensity (a.u.).
With “ATATATAATCATTGATCTTAATTATTGAGTGTCAGTAGTACGGAGTCACCTAGTGCAG” the binding signal was 24400 fluorescence intensity (a.u.).
In the case of “AGTGATTAGTAGCAGCAGAAAGAGTGGAAGATTTAGAGGACGGAGTCACCTAGTGCAG”, the binding signal is reported as 17800 fluorescence intensity (a.u.).
“ATTTAAATTTCCATCCTTAAATTTGAAGGTGATTTTGAGGCGGAGTCACCTAGTGCAG” was tested, and the binding signal was 21500 fluorescence intensity (a.u.).
For “CATGTTAATTTGGGACGAGAGTCGGACTCCTATTTCCTTTCGGAGTCACCTAGTGCAG”, the binding signal was 7570 fluorescence intensity (a.u.).
With “ATGATTGTTGGAGCAAGGCCCAGCCCAAGGTAGCGTACATCGGAGTCACCTAGTGCAG” the binding signal was 13400 fluorescence intensity (a.u.).
For “TAAAACTTAATTAATTATACGTTAATATTACCTCGTTTTGCGGAGTCACCTAGTGCAG”, the binding signal was 53900 fluorescence intensity (a.u.).
In the case of “ATTTTACAGGGTGATTTGAACATACAGTAATTATGGCCAACGGAGTCACCTAGTGCAG”, the binding signal is reported as 6520 fluorescence intensity (a.u.).
For “AACCAATTTATATTGTCAGAAGAAAATGCATTATATAGGTCGGAGTCACCTAGTGCAG”, the binding signal was 6730 fluorescence intensity (a.u.).
With “CATGAGTAAATCAATCAGGGATGGCAACATTCAGGTTTAGCGGAGTCACCTAGTGCAG” the binding signal was 12200 fluorescence intensity (a.u.).
With “TGTTGCTGTTGATTAGCTCTCACCTAATTTGTTGTGTATGCGGAGTCACCTAGTGCAG” the binding signal was 18100 fluorescence intensity (a.u.).
With “AAATTAAATTATACTCAATACACAAGTTTGAATCTGATTCCGGAGTCACCTAGTGCAG” the binding signal was 11400 fluorescence intensity (a.u.).
With “ATTTCAGATTGGGTTATTTGAGAGCTAAATTTCTAATGTACGGAGTCACCTAGTGCAG” the binding signal was 4680 fluorescence intensity (a.u.).
For “TGAAAATGATTTGGGATGGCATTTCAGCGGGTTGGGCTCACGGAGTCACCTAGTGCAG”, the binding signal was 22000 fluorescence intensity (a.u.).
In the case of “ATAATGGCATAATTTAAATTTTACAAAATACTTATGACACCGGAGTCACCTAGTGCAG”, the binding signal is reported as 12600 fluorescence intensity (a.u.).
For “GTTGATGTGATGGAAAATGACTGAAGATTGGATCTAAACTCGGAGTCACCTAGTGCAG”, the binding signal was 31100 fluorescence intensity (a.u.).
With “ATGGTTGATTGATTGCATATATTTGAACAAATGATCTTTGCGGAGTCACCTAGTGCAG” the binding signal was 65500 fluorescence intensity (a.u.).
In the case of “ACTAAATTGGGTTGGGGTGCCTCCTCCTTCCTTTCTTTCTCGGAGTCACCTAGTGCAG”, the binding signal is reported as 21000 fluorescence intensity (a.u.).
In the case of “GAAAATGACCAAATTATGAAAACATCCAGGCAATGGATCTCGGAGTCACCTAGTGCAG”, the binding signal is reported as 3240 fluorescence intensity (a.u.).
For “ATTAATTATGTCATAAACTGTTGTTGATTTGTGCCAGTTTCGGAGTCACCTAGTGCAG”, the binding signal was 39500 fluorescence intensity (a.u.).
With “CGACTGATTGGTTGGGGTCATGGTTGGAACAAAATTTCCTCGGAGTCACCTAGTGCAG” the binding signal was 52800 fluorescence intensity (a.u.).
“AGGTTGATTAACTGTTTCATGAATTTGGTATGTTTGCAGTCGGAGTCACCTAGTGCAG” was tested, and the binding signal was 53300 fluorescence intensity (a.u.).
With “TGATGATTTAACTGTGTTGCATGAATTCATTCCTATTTGACGGAGTCACCTAGTGCAG” the binding signal was 29500 fluorescence intensity (a.u.).
For “CTAGTAATTACAAACATTGGAACTGAGTTTTGGTTGGGGTCGGAGTCACCTAGTGCAG”, the binding signal was 23800 fluorescence intensity (a.u.).
With “CATAATGATTGCGTTGAACGTTGGTTGCTTGATCATCTTTCGGAGTCACCTAGTGCAG” the binding signal was 18600 fluorescence intensity (a.u.).
In the case of “CTTATATTTGCAAATATTGATGGTTGTTGACATATGAACTCGGAGTCACCTAGTGCAG”, the binding signal is reported as 3210 fluorescence intensity (a.u.).
For “CCTGACAGGTCATCTCCTGATTGAAACCAAAATGTTGGATCGGAGTCACCTAGTGCAG”, the binding signal was 60700 fluorescence intensity (a.u.).
